Source: PubChem BioAssay
This is a sample that favours compounds with a hit; in the whole collection about 10% have one here.
SW480 rerep: A quantitative high throughput screen for small molecules that induce DNA re-replication in SW480 colon adenocarcinoma cells; Potency, µM (series often up to 46.1 µM), usual class: activators; SW480 DNA re-replication, Hoechst DNA content imaging, 48 h; AID 624297, 2012; 340,000 compounds, 1.8% hits; further: nearly all actives have a fitted effect of over 55% in size
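DNA re-replication was detected as more nuclei of elevated Hoechst intensity after 48 hr exposure to compound (23 nL pinned per well of 250 cells).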
MCF10A rereplic: A quantitative high throughput screen for small molecules that induce DNA re-replication in MCF 10a normal breast cells; MCF 10A DNA re-replication, Hoechst nuclear intensity, 48 h; Potency, µM (top dose mostly 46.1 µM), most hits filed as activators; 350,000 compounds, 2.9% hits; further: nearly all actives have a fitted effect of over 50% in size
RORg inh: qHTS for inhibitors of ROR gamma transcriptional activity | AID 2551, 2010 | Nuclear receptor ROR-gamma (Mus musculus), P51450 | Drosophila S2 Gal4-RORgamma UAS-luciferase reporter, 20 h | Potency, µM (top dose mostly 53.6 µM), usual class: inhibitors | 310,000 compounds, 5.4% hits; further: nearly all actives have a fitted effect of over 60% in size
Target sequence (P51450 whole entry, looked up, the tested form may be a part): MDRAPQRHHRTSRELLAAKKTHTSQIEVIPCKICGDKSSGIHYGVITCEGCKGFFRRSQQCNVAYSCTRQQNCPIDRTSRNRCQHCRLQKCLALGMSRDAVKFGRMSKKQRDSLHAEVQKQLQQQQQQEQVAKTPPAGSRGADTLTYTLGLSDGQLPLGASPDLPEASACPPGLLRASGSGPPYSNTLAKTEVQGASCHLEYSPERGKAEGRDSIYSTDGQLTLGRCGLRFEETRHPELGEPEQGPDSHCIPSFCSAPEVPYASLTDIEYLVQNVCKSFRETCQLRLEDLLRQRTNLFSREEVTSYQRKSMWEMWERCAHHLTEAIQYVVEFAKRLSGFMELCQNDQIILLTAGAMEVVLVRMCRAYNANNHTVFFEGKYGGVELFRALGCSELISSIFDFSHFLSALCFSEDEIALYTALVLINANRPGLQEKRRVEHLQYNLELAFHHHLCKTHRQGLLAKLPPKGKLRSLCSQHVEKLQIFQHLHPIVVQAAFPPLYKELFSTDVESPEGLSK
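Drosophila Schneider cells stably carrying a metallothionein-driven Gal4 DBD–ROR gamma fusion and a UAS-Photinus luciferase reporter were exposed to compound for 1 hr, then induced with copper sulfate (700 uM final) for 20 hr at ambient temperature before luminescence reading.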
Gal4-VP16 FLuc: VP16 counterscreen qHTS for inhibitors of ROR gamma transcriptional activity; Drosophila S2 Gal4-VP16 UAS-luciferase, luminescence, 20 h; 310,000 compounds, 3.5% hits; Potency, µM (series often up to 53.6 µM), hits mostly inhibitors; AID 2546, 2010;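 further: Gal4-VP16 expression switched on by copper sulfate through the metallothionein promoter; nearly all actives have a fitted effect of over 50% in size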
KB-V1 MDR tox: qHTS assay for MDR1-selective chemotherapeutics: Primary screen using the drug-selected MDR subline cells KB-V1. KB-V1 MDR cells viability, CellTiter-Glo, 72 h. Potency, µM (highest dose often 46.1 µM), hits mostly cytotoxic. 400,000 compounds, 3.4% hits. AID 1347076, 2019; further: nearly all actives have a fitted effect of over 60% in size
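Cytotoxicity toward P-gp-expressing KB-V1 cells was determined as loss of CellTiter-Glo luminescence after 72 h at 37 degrees C. Compounds were tested in quantitative HTS format across a concentration range, with curves fitted to normalized data.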
KB-3-1 cytotox: qHTS assay for MDR1-selective chemotherapeutics: Primary screen using the parental adenocarcinoma cell KB-3-1; Potency, µM (titrated, usually from 46.1 µM), hits mostly cytotoxic; 400,000 compounds, 1.4% hits; KB-3-1 viability, CellTiter-Glo ATP luminescence, 72 h; further: nearly all actives have a fitted effect of over 60% in size
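KB-3-1 cells, DMEM (no phenol red) + 10% FBS; compound by pin transfer, 72 h, 37 °C. Readout: CellTiter-Glo luminescence after 10 min. Data normalized, curve-fitted.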
A number is an active result; i = inactive; ? = inconclusive; nt = no result shown; [ ] = dose if it differs, or a comment. The call rests on the fitted dose curve; in most records, active means well fitted curve in the direction sought with a large enough effect; inconclusive means small, poorly fitted or top-dose-only effect, or another doubt; inactive means no such curve, though single readings can be large; an effect the other way counts as inactive or inconclusive.

SMILES | SW480 rerep | MCF10A rereplic | RORg inh | Gal4-VP16 FLuc | KB-V1 MDR tox | KB-3-1 cytotox
CCOC(=O)c1ccc(NC(=O)c2nc[nH]c2C(=O)N(CC)CC)cc1 | i | i | 11.2µM | ? | i | i
O=C(NCCn1cc(SCc2ccccc2)c2ccccc21)c1c(F)cccc1F | i | i | ? | i | i | i
CN(C)CCC=C1c2ccccc2C(C)(C)c2ccccc21 | ? | 30µM | i | i | nt | nt
COc1ccc(Nc2nc(-c3ccncc3)nc3ccccc23)cc1 | 18µM | ? | i | i | ? | i
CN1OC[C@@H]2CN[C@H](c3cccc(Oc4ccccc4)c3)C[C@@H]21 | nt | nt | nt | nt | i | i
Cn1c(-c2sc3cc(C(F)(F)F)cnc3c2-c2cccs2)n[nH]c1=S | i | i | 2.82µM | i | i | i
COc1cccc(NC(=O)CSc2nc(=O)n(Cc3ccncc3)c3c2CCC3)c1 | nt | nt | nt | nt | i | i
COc1cccc(NC(=O)C2CCN(c3nnc(C)c4c(C)n(-c5ccccc5)nc34)CC2)c1 | nt | nt | nt | nt | i | i
Cc1csc(NC(=O)c2ccc(C)c(S(=O)(=O)N3CCOCC3)c2)n1 | nt | nt | i | i | nt | nt
CSCCC(=O)Nc1nc(-c2ccccn2)cs1 | ? | i | 12.6µM | i | ? | i
COc1cccc(-c2cnc3c(NC(C)=O)cc(-c4ccsc4)cn23)c1 | nt | nt | nt | nt | ? | i
Cc1cccc(C#N)c1NC1=CC(=O)CC(C)(C)C1 | i | i | i | ? | i | i
CCOC(=O)C1=CCC(c2ccccc2Cl)N(S(=O)(=O)c2ccc(C)cc2)C1 (centres undefined) | nt | nt | nt | nt | ? | i
CC1CCN(c2ccccc2NC(=O)c2ccc([N+](=O)[O-])o2)CC1 | i | i | i | i | i | i
COc1ccccc1NC(=O)Cn1c(O)c(N=NC(=O)c2ccccc2O)c2ccccc21 | ? | i | i | i | i | i
O=C(Nc1nc2c(s1)CCCC2)c1ccc(Br)s1 | ? | i | 11µM | ? | 5.2µM | 16µM
Cc1ccc(NS(=O)(=O)c2ccc(-c3cnc(C4CC4)o3)cc2)cc1 | 18µM | 10µM | ? | i | ? | 18µM
COc1ccc(CCN2C(=O)CSC2=Nc2ccc(C(C)C)cc2)cc1OC | 9.2µM | 16.4µM | ? | ? | 3.26µM | 3.66µM
O=C(Nc1ccccc1N1CCN(C(=O)c2ccccc2)CC1)c1ccc([N+](=O)[O-])o1 | ? | ? | 5.6µM | ? | ? | ?
CCOC(=O)c1cnn(-c2cc(C)c3ccccc3n2)c1N | i | i | 0.11µM | ? | i | i
Fc1ccc(NC(=S)N/N=C/c2ccc(F)c(F)c2)cc1 | i | i | 0.71µM | 3.2µM | i | i
O=C1/C(=C\c2cccc(O)c2O)SC(=S)N1Cc1ccccc1 | 18.4µM | ? | i | ? | ? | ?
O=C(c1csnn1)N1CCC2(CC1)CCN(c1ccccn1)CC2 | nt | nt | i | i | nt | nt
COc1cc(C(=O)Nc2sc3c(c2C(=O)NCc2ccco2)CCCC3)cc(OC)c1OC | i | 18.4µM | i | i | i | i
CCCCCc1c(-c2ccc(F)cc2F)ncn1CCc1ccccc1OC | nt | nt | nt | nt | 13µM | ?
SMILES | SW480 rerep | MCF10A rereplic | RORg inh | Gal4-VP16 FLuc | KB-V1 MDR tox | KB-3-1 cytotox
O=C(NCCC1=CCCCC1)C1CCN(S(=O)(=O)c2ccc(Br)s2)CC1 | i | ? | ? | i | 16µM | i
O=C(Nc1cccc2ccccc12)c1ccc([N+](=O)[O-])o1 | ? | 5.8µM | ? | 13µM | ? | ?
COc1ccc2oc(C(=O)N3CCN(C(c4ccccc4)c4ccccc4)CC3)c(C)c2c1 | i | ? | nt | nt | i | i
C=CCN1C(=O)/C(=C/c2ccc(O)cc2)S/C1=N/c1nccs1 | i | 23µM | i | i | i | i
Cc1cnc(C(=O)N2CCCC(C(=O)c3ccc(C(C)(C)C)cc3)C2)cn1 (centres undefined) | i | i | i | i | i | i
Cc1nn(C)cc1/C=N/NC(=S)Nc1ccc(Cl)cc1Cl | i | ? | 0.56µM | 2.8µM | i | i
COc1ccc(C)c2sc(N(Cc3cccnc3)C(=O)c3cccs3)nc12 | nt | nt | nt | nt | i | i
COC(=O)NNC(=O)COc1ccccc1C | i | i | i | i | i | i
CC(=O)Nc1ccc(SCCN2CCN(C)CCC2=O)cc1 | nt | nt | i | i | nt | nt
CCc1nc2c(OCc3ccc(OC(F)F)cc3)cccn2c1N(C)C(=O)c1ccc(OC)cc1 | nt | nt | nt | nt | ? | i
CCC(C)Sc1cc(-c2nc3cc(C)ccn3c2NC2CCCCC2)ccc1OC (centres undefined) | ? | ? | nt | nt | 21µM | ?
CC1CN(Cc2ccccc2)c2ccccc2NC1=S (centres undefined) | i | i | i | i | 21µM | ?
COc1ccc(CNC(=O)CCC2N=C3c4ccccc4N=C(SCC(=O)NCCc4ccc(OC)c(OC)c4)N3C2=O)cc1 (centres undefined) | nt | nt | nt | nt | ? | i
O=C(N/N=C1/CCc2ccccc21)C1CC1 | i | i | i | i | i | i
Cc1ccc2c(c1)cc(CN(Cc1cccnc1)C(=O)NCc1ccccc1)c1nnnn12 | i | i | i | i | 2.59µM | ?
O=C(NCc1ccccc1)C(c1ccccc1)N(Cc1ccc2c(c1)OCO2)C(=O)Cc1cccs1 (centres undefined) | i | ? | ? | i | 13µM | i
O=c1c2c(nc3cc(-c4cccc(F)c4)[nH]n13)CCC2 | i | i | i | i | i | i
COc1ccc(C=NN=C2c3ccccc3-c3ccccc32)cc1O | i | ? | nt | nt | ? | i
O=C1c2ccccc2C(=O)c2c(O)ccc(O)c21 | nt | nt | i | i | nt | nt
Oc1c(Br)cc(Br)cc1C=Nc1ccc2c(c1)OCO2 | i | ? | 18µM | ? | i | i
CC1(C)Cc2nc3sc4c(=O)n(CC(N)=O)cnc4c3cc2CO1 | i | i | i | i | i | i
CCOc1cc(CNC(=O)CSc2n[nH]c(-c3ccccc3)n2)cc(OCC)c1OCC | nt | nt | nt | nt | i | i
